Sfp inh: inhibitors of Bacillus subtilis Sfp phosphopantetheinyl transferase; Biochemical Sfp PPTase activity, qHTS; Potency, µM, inactives show largest response in the series, negative = inhibition, actives largely listed as inhibitors; hit rate 3.5% among 310,000;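 note: the enzyme is Sfp with the accession as filed and its product quenches rhodamine fluorescence; potency is the fitted concentration of half-maximal effect; 0% = enzyme reaction without inhibitor and -100% = no enzyme wells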
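With Hepes-Na pH 7.6 buffer containing 10 mM MgCl2, Sfp (15 nM) modified BHQ-2-YbbR (12.5 uM) using rhodamine-CoA (5 uM). Two reads 30 minutes apart at 525/598 nm yielded each well's rate.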
FBPA coupling cs: coupling enzyme interference in Giardia aldolase counter-screen | hit rate 0.67% among 290,000 | activity change, negative = inhibition, % at 58.2 µM, hits read low | AID 2472 | coupling enzyme system counterscreen, AmpLite Red fluorescence; in the data active = activity change below about -30%
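Fluorescence at 525 nm excitation and 598 nm emission measured inhibition of the coupled detection system without aldolase. Compounds (at 57.5 uM final) were preincubated 10 min at room temperature with coupling enzyme reagent before a 20 min substrate/AmpLite Red step.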
Tau fluor cs: counter-screen for tau fibril formation inhibitors; Potency, µM (highest dose often 57.7 µM), without a hit: top-dose activity change, negative = decrease; tau K18 P301L Alexa594 fluorescence, heparin fibrillization; AID 1463; hit rate 0.93% among 280,000; note: potency is the fitted concentration of half-maximal effect; nearly all actives have a fitted effect of over 55% in size
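Human K18 P301L tau (15 uM unlabeled plus 0.24 uM Alexa 594-labeled, final) in 100 mM sodium acetate pH 7 was mixed with compound and 20 uM heparin and incubated 6 hr at 37 C.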
Tau FP inhib: tau fibrillization inhibition (FP); Potency, µM (top dose mostly 57.7 µM), without a hit: at the highest dose activity, negative = inhibition, actives largely listed as inhibitors; P10636; hit rate 0.39% among 280,000; K18 P301L tau heparin fibrillization, Alexa594 FP, 6 h; AID 1468; note: potency is the fitted concentration of half-maximal effect; nearly all actives have a fitted effect of over 55% in size
Target sequence (P10636 561-689 P618L limits assumed): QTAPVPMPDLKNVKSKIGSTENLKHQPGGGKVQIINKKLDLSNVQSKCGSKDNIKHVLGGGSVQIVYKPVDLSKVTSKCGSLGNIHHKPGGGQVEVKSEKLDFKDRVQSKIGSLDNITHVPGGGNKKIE
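Read-out: fluorescence polarization of Alexa 594-labeled tau (0.24 uM), 555 nm excitation, 632 nm emission. Mixtures held 15 uM unlabeled K18 P301L, compound and 20 uM heparin, pH 7 acetate buffer, incubated 6 hr at 37 C.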
G9a block: inhibitors of human histone lysine methyltransferase G9a. Potency, µM (highest dose often 102 µM), for the others: at the highest dose activity, negative = inhibition, usual class: inhibitors. G9a H3K9 monomethylation, AlphaScreen, 2 h. Q96KQ7. AID 504332. hit rate 8.8% among 350,000; note: potency is the fitted concentration of half-maximal effect; nearly all actives have a fitted effect of over 75% in size
Target sequence (Q96KQ7 913-1193 limits assumed): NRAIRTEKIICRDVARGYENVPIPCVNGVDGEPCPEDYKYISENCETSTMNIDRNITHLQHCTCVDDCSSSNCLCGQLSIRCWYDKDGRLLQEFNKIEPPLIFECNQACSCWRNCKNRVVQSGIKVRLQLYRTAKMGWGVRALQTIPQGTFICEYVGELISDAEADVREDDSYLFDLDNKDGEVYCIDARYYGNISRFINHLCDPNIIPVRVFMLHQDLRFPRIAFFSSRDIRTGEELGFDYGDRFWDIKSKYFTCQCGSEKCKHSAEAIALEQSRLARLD
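G9a (20 nM) preincubated 15 min RT with compounds, then 500 nM biotinylated H3K9 peptide and 20 uM SAM added; 2 h RT reaction. Monomethyl-H3K9 product detected by AlphaScreen with anti-H3K9me1 antibody, streptavidin donor and anti-rabbit IgG acceptor beads.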
Tau fibril ThT: blocks human tau fibril formation measured by thioflavin T; P10636; AID 1460; recombinant tau K18 P301L (four-repeat tau fragment), heparin-induced fibrillization, ThT fluorescence; hit rate 2.1% among 270,000; Potency, µM (highest dose often 57.4 µM), without a hit: top-dose activity, negative = inhibition, actives largely listed as inhibitors; note: potency is the fitted concentration of half-maximal effect; nearly all actives have a fitted effect of over 55% in size
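K18 P301L tau (15 uM + 0.24 uM Alexa 594-tagged), heparin 20 uM, NaOAc pH 7, 6 h 37 C; ThT 30 uM, 1 h RT, ex 450/em 510 nm.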
The depositor's hits bear a star; ? = inconclusive; / = no result shown; [ ] = remark or other dose. An excerpt weighted towards active compounds, which were near 11% of everything screened. Unless noted, calls come from the whole dose curve; as a rule, active = well fitted curve in the direction sought with a large enough effect; inconclusive = small, poorly fitted or top-dose-only effect, or another doubt; inactive = no such curve, though single readings can be large; an effect the other way counts as inactive or inconclusive. Unless noted, % is set by controls: 0 for no effect and ±100 for the full control effect.

SMILES	Sfp inh	FBPA coupling cs	Tau fluor cs	Tau FP inhib	G9a block	Tau fibril ThT
CC(=O)N1CC(C)Oc2ccc(S(=O)(=O)NC(CC(=O)O)c3ccc(C)cc3C)cc21 (stereo unspecified)	18.3%	/	/	/	79.4µM*	/
O=C(CNCCc1ccccc1)N1CCc2ccccc2C1	2.1%	3.7	-3.3%	1.1%	22.4µM*	-8.0%
O=C(CC12CC3CC(CC(C3)C1)C2)Nc1ccccc1N1CCOCC1	-13.2%	-0.5	0.0%	6.7%	-37.7%	2.0%
COc1ccc(NCC(=O)N/N=C2\CCCC(C)C2)cc1 (stereo unspecified)	0.6%	-0.4	-2.2%	14.6%	21.5%[59 µM]	-16.9%
O=C(NCc1ccc(Cl)cc1)c1cc(-c2cccs2)on1	25.1µM*	4.0	-1.5%	1.7%	?	-3.2%
Cc1cccc(NC(=O)C2CCN(c3nc4ccccc4[nH]3)CC2)c1C	/	/	-4.0%	-2.9%	5.0%[59 µM]	-15.6%
CCc1nnc(NC(=O)c2ccc(S(=O)(=O)N3CCCCC3)cc2)s1	9.8%	1.3	/	/	-5.6%	/
CCO/C(C)=C1\N=C(c2ccc(Cl)cc2)OC1=O	22.3%	0.2	-0.9%	0.1%	44.7µM*	0.7%
CC/C(=N\Nc1ccccc1[N+](=O)[O-])c1ccc(O)cc1	?	0.1	4.47µM*[quencher]	-10.9%	/	1.78µM*
O=C(O)CCc1ccc(-c2ccc(Cl)cc2)n1CC(=O)O	-18.1%	10.6	-2.2%	3.9%	44.7µM*	-13.4%
Cc1nc(N2CCOCC2)nc2c1CCC2	0.9%	2.3	-7.3%	-1.2%	16.9%	-5.4%
S=c1[nH]nc(CN2CCCCC2)n1Cc1ccccc1	15.0%	1.6	-15.1%	-2.5%	22.4µM*	?
O=C(NCCC(=O)N1CCN(c2ccccc2O)CC1)c1ccc(Cl)cc1	/	/	/	/	50.1µM*	/
CCOC(=O)C1=C(N)n2c(s/c(=C/c3ccco3)c2=O)=C(C(=O)OC)C1c1ccco1 (stereo unspecified)	15.8µM*	-6.3	-25.9%	-18.3%	?	14.1µM*
Cc1ccc(C)n1-c1ccc(-c2nnco2)cc1	2.3%	-2.7	-13.9%	-11.9%	44.7µM*	?
Cn1cnc(S(=O)(=O)Nc2ccccc2N2CCOCC2)c1	-2.8%	-1.0	4.3%	8.2%	-6.4%	-9.0%
CCOc1ccc(N2C(=O)N(Cc3c(F)cccc3Cl)c3ccccc3S2(=O)=O)cc1	/	/	-24.4%	?	-10.7%[59 µM]	-1.7%
CC1=C(C(=O)OC2CCCCCC2)C(c2c(F)cccc2Cl)CC(=O)N1 (stereo unspecified)	/	/	-14.2%	1.3%	-28.5%[59 µM]	?
COc1ccc(-n2c(C)cc(-c3cn4cccc(C)c4n3)c2C)cc1	6.9%	-0.5	-5.9%	4.0%	?	?
CNC(=O)c1sc(-c2cccnc2)nc1C	9.1%	-0.2	1.7%	5.3%	7.6%	8.4%
CN1CCN(NC(=S)Nc2ccc(OC(F)F)cc2)CC1	56.2µM*	5.3	-9.3%	0.7%	-3.8%	-8.8%
O=C(Nc1ccccc1)/C(=C/c1ccc([N+](=O)[O-])cc1)NC(=O)c1ccco1	-2.6%	1.4	/	/	17.8µM*	/
Clc1nc(Oc2ccccc2)nc(-c2cn(-c3ccccc3)c3ccccc23)n1	-4.6%	-6.4	-10.5%	3.4%	39.8µM*	-0.5%
CNC(=O)[C@H]1O[C@@H](n2cnc3c(N)ncnc32)[C@H](O)[C@H]1O	/	/	2.8%	9.4%	3.16µM*	-0.2%
Cc1cccc(CN2CCc3c([nH]c4ccccc34)C2)c1	-8.9%	0.8	/	/	44.7µM*	/
SMILES	Sfp inh	FBPA coupling cs	Tau fluor cs	Tau FP inhib	G9a block	Tau fibril ThT
CC1SC(c2ccccc2Cl)NC1=O (stereo unspecified)	5.1%	0.1	-3.4%	3.4%	4.1%	-3.5%
CCOc1cc(C(=O)NC(=S)Nc2ccc(Cl)c(C(=O)O)c2)cc(OCC)c1OCC	?	0.7	-10.5%	-3.6%	39.8µM*	-12.4%
O=C(NCCCN1CCCCC1)c1sc2ncccc2c1-n1cccc1	/	/	10.1%	-1.2%	-1.7%[59 µM]	10.5%
O=C(COC(=O)/C=C/c1ccc(F)cc1)NC1CCS(=O)(=O)C1 (stereo unspecified)	/	/	/	/	-31.6%	/
CSc1ccc(CNc2ccccn2)cc1	0.5%	0.1	-8.5%	2.0%	44.7µM*	-15.5%
Cc1ccc(/C=N/N=C2/NC(=O)C(CC(=O)N3CCOCC3)S2)cc1 (stereo unspecified)	39.8µM*	1.7	7.0%	-1.9%	28.2µM*	-5.6%
O=C(CN1CCCC1)N1CCCC(c2ccc(F)cc2)c2ccc(F)cc21 (stereo unspecified)	-6.9%	-1.6	-3.6%	2.5%	28.2µM*	-4.4%
O=C(Nc1cc(Oc2ccc(Cl)cc2)cc([N+](=O)[O-])c1)c1ccco1	-18.6%	-0.3	7.08µM*[quencher]	-23.6%	25.2%[59 µM]	-7.0%
CC(=O)N1CCN(C(=O)c2cccc(S(=O)(=O)N3CCOCC3)c2)CC1	/	/	/	/	-2.6%[0.501 µM]	/
O=c1oc2ccccc2cc1-c1csc(Nc2nc3c(F)cccc3s2)n1	-12.1%	-0.1	?	9.7%	-12.1%[59 µM]	?
S=C(Nc1ccc2c(c1)OCCO2)Nc1ccc2c(c1)OCO2	-12.8%	-8.5	-27.7%	-6.9%	50.1µM*	?
O=C(O)COc1ccc(/C=C/C(=O)c2ccc3ccccc3c2)cc1	-4.9%	4.5	/	/	-7.1%	/
FC(F)(F)c1cccc(NC(=S)Nc2ccc(Cl)c(Cl)c2)c1	-18.7%	-6.6	17.8µM*[quencher]	22.4µM*	/	?
COc1cc(C(=O)NCC(c2ccco2)N2CCc3ccccc32)cc(OC)c1OC (stereo unspecified)	/	/	/	/	50.1µM*	/
O=C(Nc1ccc2c(c1)OCO2)Nc1ccc(Cl)cc1Cl	4.3%	-1.8	?	-3.1%	13.9%[59 µM]	?
O=C(Nc1nc(-c2ccco2)c(-c2ccco2)s1)c1ccc(F)cc1F	/	/	/	/	10µM*	/
O=C(CSc1ncccc1C(=O)Oc1ccccc1Cl)Nc1ccc(C(F)(F)F)cc1Cl	/	/	-5.6%	-4.5%	?	3.8%

Screens: PubChem, National Center for Advancing Translational Sciences (NCATS)
